Records with an inconclusive call do not appear. Values without a mark were called inactive. Active and inactive are the calls of the source. The call rests on the fitted dose curve; in most records, active means well fitted cell-killing curve with a large enough effect in the repeat runs; inconclusive means weak or mixed curves, or effect the other way; inactive means flat fitted curve, though single readings scatter.
assay: cAMP Responsive Elements (CRE) small molecule agonists, cell-based qHTS assay: qHTS cell viability counter screen (AID 2060914); settings: CRE-bla HEK293T viability, CellTiter-Glo luminescence, 5 h; series mostly up to 92.4 µM; activity change, negative = cytotoxicity: at the top concentration; further: nearly all actives have a fitted effect of over 50% in size
Method in brief: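 Cells are seeded and incubated 18 h, treated with compounds in DMSO for 3 h, read for the bla reporter, then given CellTiter-Glo; luminescence is measured after 30 min at room temperature.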
On the % scale 0 is the no-effect control and ±100 the full control effect.

In order of falling “activity change, negative = cytotoxicity” value:
1. CN1CC[C@H](c2c(O)cc(O)c3c(=O)cc(-c4ccccc4Cl)oc23)[C@H](O)C1  19.4% [at 42.5 µM]
2. Nc1ncn([C@@H]2O[C@H](CO)[C@@H](O)[C@H]2O)c(=O)n1  13.3% [at 42.5 µM]
3. CC(=O)OCC(=O)[C@@]1(O)CCC2C3CCC4=CC(=O)CC[C@]4(C)C3[C@@H](O)C[C@@]21C (stereo not given in full)  8.64% [at 42.5 µM]
4. O=c1[nH]c2ccccc2c(=O)n1CCCl  4.9% [at 42.5 µM]
5. CCOC(=O)c1ccc(NC(=O)CN2CCCCC2)cc1  4.14% [at 42.5 µM]
6. C=CCn1c(=O)n([C@@H]2O[C@H](CO)[C@@H](O)[C@H]2O)c2nc(N)[nH]c(=O)c21  0.269% [at 42.5 µM]
7. CC(NC(CCc1ccccc1)C(=O)O)C(=O)N1C(=O)N(C)CC1C(=O)O (stereo not given)  -0.296% [at 42.5 µM]
8. NS(=O)(=O)c1cc(C2(O)NC(=O)c3ccccc32)ccc1Cl (stereo not given)  -6.64% [at 42.5 µM]
9. CCOC(=O)c1cccc(N)c1  -13.7% [at 42.5 µM]
10. CC(C)=CCNc1ncnc2c1ncn2[C@@H]1O[C@H](CO)[C@@H](O)[C@H]1O  -17.5% [at 42.5 µM]
11. CSc1ccc2c(c1)C(N1CCN(C)CC1)Cc1ccccc1S2 (stereo not given)  -29.2% [at 42.5 µM]

In order of falling “activity change, negative = cytotoxicity” value:
1. O=c1cc(-c2ccccc2)oc2cc(O)cc(O)c12  10.8%
2. Cc1cccc([N+](=O)[O-])c1C(=O)O  6.99%
3. CC(=O)OC(C)OC(C)=O  6.25%
4. Cc1cc(Cc2ccc(N)c(C)c2)ccc1N  2.23%
5. CCOC(=O)COC(=O)c1ccccc1C(=O)OCC  1.94%
6. O=Cc1ccc(Cl)c([N+](=O)[O-])c1  1.43%
7. CC(C)(CCC(=O)O)C(=O)O  1.3%
8. Cc1nccn1-c1ccc(Sc2cccc(C3(C(N)=O)CCOCC3)c2)cc1  0.411%
9. CCOC(=O)C(C)C(C)=O (stereo not given)  0.254%
10. Cc1ccc(C(=O)O)cc1[N+](=O)[O-]  0.218%
11. CCCCOCCOC(=O)CCCCCCCCC(=O)OCCOCCCC  -1.06%
12. CC[C@H](C)[C@@H](C(=O)O)n1sc2ccccc2c1=O  -1.21%
13. CC(=O)c1sc(C)nc1C  -2%
14. CC(CO)(CO)CO  -2.14%
15. CC(C)(C)C1CCC(=O)CC1  -3.36%
16. NC(=O)Nc1ccccc1  -3.51%
17. OC[C@@H](O)C(O)[C@@H](O)CO (stereo not given in full)  -4.68%
18. COc1cc(C(=O)NC2CCN(C)CC2)ccc1Nc1ncc2c(n1)N(C1CCCC1)CC(F)(F)C(=O)N2C  -6.3%
19. O=C(c1ccccc1)c1cccc(O)c1  -9.08%
20. O=C[C@H](O)[C@H](O)[C@H](O)CO  -12.1%
21. CCCCCCCC(=O)Oc1c(Br)cc(C#N)cc1Br  -16%
22. CCCCCCCCS(=O)C(C)Cc1ccc2c(c1)OCO2 (stereo not given)  -17.5%
23. CC[C@H](C)COC(=O)/C=C/c1ccc(N=Cc2ccc(OC)cc2)cc1  -26%

In the case of `CN(C)CCCN1c2ccccc2Sc2ccc(Cl)cc21`, the Potency is reported as “inactive”.
For `CC1(C)OC[C@@H]2O[C@@]3(C(=O)O)OC(C)(C)O[C@H]3[C@@H]2O1`, the Potency was “inactive”.
For `COCN(COC)c1nc(N(COC)COC)nc(N(COC)COC)n1`, the Potency was “inactive”.
In the case of `Cc1ccc(O)cc1`, the Potency is reported as “inactive”.
For `C#C[C@]1(O)CC[C@H]2[C@@H]3CCC4=CC(=O)CC[C@@H]4[C@H]3CC[C@@]21CC`, the Potency was “inactive”.

With `O=S(O)(O)=S` the activity change, negative = cytotoxicity was 9.38% [at 8.39 µM].
